# Most compounds without a hit are left out; they make up all but 1.6% or so of the library.
# KCNQ2 block – KCNQ2 (rat) channel inhibition. O88943. CHO-K1 KCNQ2, FluxOR thallium flux, 20 min; active compounds read low. B-score at 10 µM. 310,000 compounds, 1.1% hits. AID 2156;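 active = fluorescence ratio B-score at most minus 3 library SDs, with starting brightness B-score within 2 library SDs, cut at about -5.5 in these data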
# KCNQ2 pot – KCNQ2 (rat) channel potentiation | CHO-K1 KCNQ2, FluxOR thallium flux fluorescence; active compounds read high | B-score at 10 µM | 310,000 compounds, 0.54% hits | AID 2239;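 active = fluorescence ratio B-score at least 3 SD of library B-scores, with initial fluorescence B-score within 3 of them, cut at about 5.3 in these data; same plate scores as AID 2156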;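 also: B-score of peak minus minimum over baseline fluorescence ratio after K+ and Tl+ stimulus; positive B-score means potentiation of KCNQ2 with more thallium influx and brighter signal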
# KCNQ2 inh conf – confirmation of rat KCNQ2 potassium channel inhibitors; shares compounds with KCNQ2 block; KCNQ2-expressing cells, thallium flux, inhibition; active compounds read low; activity change, negative = inhibition, % at 10 µM; 1,000 compounds, 57% hits;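 also: 0% = vehicle wells and values are ratio percent relative to vehicle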
# KCNQ1 spec – human KCNQ1 activity in KCNQ2 inhibitor specificity screen. shares compounds with KCNQ2 block. KCNQ1-expressing cells, FluxOR thallium flux fluorescence; active compounds read low. activity change, negative = inhibition, % at 10 µM. 1,000 compounds, 15% hits. AID 493026;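 active = activity change at least 3 SD of negative controls below their mean in both duplicate wells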;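 also: CHO cells stably transfected with KCNQ1 and depolarized by potassium stimulus; peak minus minimum fluorescence over baseline after thallium addition; 0% = vehicle negative control and -100% = blank without thallium stimulus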
# CHO parental ctr – KCNQ2 inhibitor counter-screen hit in parental CHO cells; shares compounds with KCNQ2 block; thallium flux counter-screen; active compounds read low; activity change, % at 10 µM; 1,000 compounds, 14% hits; AID 493029;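 also: 0% = vehicle negative controls with stimulus buffer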
# KCNQ2 patch conf – blocks rat KCNQ2 current in automated patch clamp; 550 compounds, 49% hits; KCNQ2-expressing cells; AID 588531; calls only at 10 µM; shares compounds with KCNQ2 block
# * marks the source's active call; other numbers are inactive results; i = inactive; . = not tested or not shown; + = active, no number. Unless noted, no rule for the calls is given here.
SMILES,KCNQ2 block,KCNQ2 pot,KCNQ2 inh conf,KCNQ1 spec,CHO parental ctr,others
O=C(c1cccc(N2C(=O)C3C4C=CC(C4)C3C2=O)c1)N1CCN(c2ccccc2F)CC1 (centres undefined),i,2.22,.,.,.,
CCOC(=O)Cn1c(CCC(=O)O)ccc1-c1ccc(F)cc1,-9.3*,-9.3,i,i,i,
CCC(C)(C)NC(=O)C(c1ccccc1Cl)N(C(=O)CCC(=O)Nc1cc(C)on1)c1ccc(NC(C)=O)cc1 (centres undefined),i,.,.,.,.,
CC(N)(C(=O)O)c1cccc(OCc2cccc(Cl)c2)c1 (centres undefined),i,0.04,.,.,.,
Cc1ccc(NC(=O)NCCN2CCCCC2)cc1C,i,0.73,.,.,.,
COc1ccc(C(=O)N(CCc2ccccc2)Cc2ccccc2)cc1S(=O)(=O)N1CCOCC1,i,.,.,.,.,
CC(C(=O)NCC1CCCCC1)N(C)Cc1ccc(Cl)cc1 (centres undefined),-6.74*,-6.74,i,i,i,
c1ccc(N2CCN(c3ccccc3)C2c2cccs2)cc1,-7.02*,-7.02,i,i,i,
CCOC(=O)COc1c(OC)cc(Cl)cc1C1Nc2ccccc2C(=O)N1c1ccc(F)cc1 (centres undefined),i,.,.,.,.,
O=S(=O)(NCCc1ccccc1)c1ccc(Cl)nc1,i,0.07,.,.,.,
CC(=O)c1nnn(-c2nc(N)nc(N(c3ccccc3)c3ccccc3)n2)c1C,i,0.29,.,.,.,
CN(C)C(CNc1ncnc2ccccc12)c1c(F)cccc1Cl (centres undefined),i,.,.,.,.,
CN1CCN(Cc2c(C(=O)N/N=C/c3cccc(Br)c3)nnn2-c2nonc2N)CC1,i,.,.,.,.,
COc1ccc(CNC(=O)c2nc(S(=O)(=O)Cc3ccccc3)ncc2Cl)cc1,i,.,.,.,.,
Cc1ccccc1CSCCNC(=O)COc1ccc(Cl)cc1,-8.57*,-8.57,i,i,i,
COc1cccc(-n2c(SCC(=O)Nc3nc4ccccc4s3)nc3ccccc3c2=O)c1,-7*,-7,i,i,i,
COc1ccc(NC(=O)NCc2cccnc2)c(OC)c1,i,.,.,.,.,
COc1ccc(-c2cc(C(F)(F)F)n3ncc(C(=O)N4CCc5ccccc5C4)c3n2)cc1,-6.77*,-6.77,i,i,i,
OCCn1ccc(-c2ccccc2OCc2ccc(F)cc2)n1,i,0.48,.,.,.,
COc1ccc(-c2nn(-c3ccccc3)cc2C(=O)NCC(c2cccs2)N2CCOCC2)cc1 (centres undefined),i,.,.,.,.,
Cc1ccc(S(=O)(=O)NCCNc2ccc([N+](=O)[O-])cc2C(F)(F)F)cc1,i,.,.,.,.,
Cn1cnnc1SCCC(=O)Nc1ccccc1,-8.26*,-8.26,i,i,i,
Cc1cccc(NC(=O)NC2CCCc3ccccc32)c1 (centres undefined),i,.,.,.,.,
O=C(Nc1ccccc1N1CCCCC1)c1ccc(-c2cc(Cl)ccc2Cl)o1,i,1.14,.,.,.,
O=C(N/N=C/c1cc(Br)c(O)c(Br)c1)c1cc2c(ccc3ccccc32)o1,-10.7*,-10.7,-53.0%*,-49.5%*,-54.5%*,KCNQ2 patch conf=i
SMILES,KCNQ2 block,KCNQ2 pot,KCNQ2 inh conf,KCNQ1 spec,CHO parental ctr,others
Clc1ccc(CSc2cc3c(nn2)-c2ccccc2CC3)cc1,-10.4*,-10.4,-37.5%*,-41.0%*,-28.5%*,KCNQ2 patch conf=i
O=C(NCCS(=O)(=O)N1CCN(c2cccc(Cl)c2)CC1)c1ccco1,i,1.55,.,.,.,
O=C(COC(=O)c1ccccc1)Nc1cc(Cl)ccc1Oc1ccccc1,i,.,.,.,.,
CCc1nc(N(CC)CC)c2oc3ccccc3c2n1,i,.,.,.,.,
COc1ccc(-c2cn(-c3ccc(OC)cc3)c3[n+]2-c2ccccc2CC3)cc1,i,.,.,.,.,
COc1cccc(CN(C)C(=O)c2sccc2-c2ccccc2)c1OC,i,.,.,.,.,
CNC(=O)c1sccc1SCc1ccc(Cl)cc1Cl,i,.,.,.,.,
CN1CCN(C2Cc3ccccc3Sc3cc(C(F)(F)F)ccc32)CC1 (centres undefined),-7.38*,-7.38,-39.0%*,-38.0%*,-30.0%*,KCNQ2 patch conf=i
CC1CCCCC1NC(=O)CCCn1c(=S)[nH]c2ccccc2c1=O (centres undefined),i,1.01,.,.,.,
CC1(C)CC(n2c(=S)[nH]c3ccccc3c2=O)CCO1 (centres undefined),i,0.74,.,.,.,
O=C(CSc1nnc(Cc2cccs2)n1Cc1ccco1)Nc1ccc(Cl)cc1Cl,-6.86*,-6.86,i,i,i,

# Compound activity as filed in PubChem BioAssay.
